Test results from PubChem BioAssay AID485272 (The Scripps Research Institute Molecular Screening Center, 2010).
Screen size: about 330,000 compounds; about 1,300 (0.39%) were called active. The sample holds actives, similar compounds and a random draw of the others, so the mix is not that of the screen.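 How the source made its calls: active means percent inhibition above a cutoff equal to the mean of all tested compounds plus 3 SD (cut at about 15% in these data); inactive means the rest.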

These compounds were tested against Protein-arginine deiminase type-4 (Homo sapiens) (UniProt Q9UM07) (assay: protein arginine deiminase 4 enzyme blockade – biochemical, fluorescence polarization, 1536-well format, primary screen (AID 485272;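 further: 0% = PAD4 with RCA probe and DMSO and 100% = probe without PAD4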)). Conditions: recombinant PAD4, RCA probe fluorescence polarization; at 6.36 µM; active compounds read high.
Chain of Protein-arginine deiminase type-4 (Homo sapiens) (Q9UM07 whole entry, looked up): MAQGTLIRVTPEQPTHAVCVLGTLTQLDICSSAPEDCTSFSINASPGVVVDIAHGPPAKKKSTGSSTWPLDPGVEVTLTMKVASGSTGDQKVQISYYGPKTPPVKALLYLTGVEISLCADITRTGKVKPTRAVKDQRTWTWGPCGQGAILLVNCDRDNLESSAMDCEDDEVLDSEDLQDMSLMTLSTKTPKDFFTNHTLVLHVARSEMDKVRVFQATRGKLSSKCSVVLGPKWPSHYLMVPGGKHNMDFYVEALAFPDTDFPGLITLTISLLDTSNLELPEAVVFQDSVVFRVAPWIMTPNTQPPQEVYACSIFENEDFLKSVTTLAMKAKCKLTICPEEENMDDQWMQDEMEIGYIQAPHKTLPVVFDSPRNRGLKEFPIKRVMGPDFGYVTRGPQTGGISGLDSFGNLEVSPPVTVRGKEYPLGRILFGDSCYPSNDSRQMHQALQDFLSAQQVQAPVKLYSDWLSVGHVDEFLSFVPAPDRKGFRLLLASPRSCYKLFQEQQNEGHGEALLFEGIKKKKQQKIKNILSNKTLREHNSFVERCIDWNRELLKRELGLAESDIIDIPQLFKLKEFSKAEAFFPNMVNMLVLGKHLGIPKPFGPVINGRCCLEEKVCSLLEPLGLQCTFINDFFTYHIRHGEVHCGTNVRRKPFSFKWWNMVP

SMILES	inhibition
CCc1ccccc1NC(=S)Nc1cc(OC)c(NC(=O)C(C)C)cc1OC	41.1% (active)
CCOC(=O)c1c(C)[nH]c(C2=NNC(=NC(C)COC)SC2)c1C (stereo not drawn)	-4.38% (inactive)
N#CCCN(C(=O)COC(=O)C1CCN(c2ccc(C(F)(F)F)cn2)CC1)c1ccc(F)cc1	-2.71% (inactive)
Clc1ccc(-c2cc(COc3ccccc3)no2)cc1Cl	-0.83% (inactive)
CC(=O)N(c1ccc2oc(=O)sc2c1)S(=O)(=O)c1ccc(C)cc1	19.6% (active)
C=C1CCC(N(O)c2cc(C)on2)C(=C)CCC2C1CC2(C)C (stereo not drawn)	-6.2% (inactive)
CC(C)C(NC(=O)OCc1ccccc1)C(=O)OCC(=O)N1C(C)CCCC1C (stereo not drawn)	2.54% (inactive)
Cc1nn(C)cc1N1C(=O)c2cccc3c(N)ccc(c23)C1=O	26.9% (active)
O=C(Cc1c(F)cccc1Cl)Nc1ncc([N+](=O)[O-])s1	-0.75% (inactive)
Cc1nn(CC2CC2)c(=O)n1N(C)c1ncc(C(F)(F)F)cc1Cl	0.5% (inactive)
COc1ccc(NC(=O)c2ccccc2[N+](=O)[O-])cc1OC	0.28% (inactive)
COc1cccc(NC(=O)NCCN2CCCCC2)c1	-0.52% (inactive)
COc1ccc(S(=O)(=O)N2CCOCC2)cc1NC(=O)CSc1nnc(NC2CC2)s1	-2.8% (inactive)
COc1ccc(S(=O)(=O)N(CC(=O)NCc2ccco2)c2ccc(F)cc2)cc1	-1.25% (inactive)
O=C(O)c1ccc(COc2c(F)c(F)cc(F)c2F)o1	-4.92% (inactive)
COc1ccc([C@@H]2[C@@H]3C(=O)N(C(C)(C)C)C(=O)[C@@H]3[C@]3(Cc4ccccc4)C(=O)N(c4cccc(Br)c4)C(=O)N23)cc1	0.18% (inactive)
CCCCC[C@@H]1C=C(C(=O)O)[C@H](c2ccc(C#N)cc2)N1S(=O)(=O)c1ccc(C)cc1	0.94% (inactive)
O=C(NCCSCc1ccccc1)c1ccc(Cl)c(S(=O)(=O)N2CCOCC2)c1	1.45% (inactive)
COc1ccc(S(=O)(=O)N2CCOCC2)cc1NC(=O)CSc1ncnc2ccccc12	18.5% (active)
O=C(CSc1nc2ccccc2c(=O)n1-c1ccc(F)cc1)NC1CC1	1.54% (inactive)

SMILES	inhibition
COCCNC(=O)Nc1ccc2nc(-c3ccco3)c(-c3ccco3)nc2c1	22% (active)
CCCN1CC=C2C(C#N)=C(N)C(C#N)(C#N)C(c3cc(OC)ccc3OC)C2C1 (stereo not drawn)	-2.45% (inactive)
O=C(Nc1ccccc1Cl)/C(Cl)=C(\Cl)S(=O)c1ccccc1 (stereo not drawn)	16.5% (active)
COc1cc2ccccc2cc1C(=O)Nc1ccc(N2CCOCC2)cc1	7.08% (inactive)
O=C(COc1cccnc1[N+](=O)[O-])Nc1ccc(Cl)cc1F	-3.69% (inactive)
CN(C(=O)CN1C(=O)S/C(=C\c2ccccc2F)C1=O)C1CCS(=O)(=O)C1 (stereo not drawn)	3.56% (inactive)
COc1cc(OC)cc(C(=O)Nc2ccc(-c3nc4ccccc4o3)c(O)c2)c1	-9.35% (inactive)
CCOC(=O)Cn1nnnc1C	-0.83% (inactive)
CNC(=S)NNC(=O)c1oc2nc(-c3ccccc3)cc(-c3ccco3)c2c1N	19.9% (active)
CC(C)n1cnc2c(NCc3ccccc3)cc(N[C@@H](CO)Cc3ccccc3)cc21	32.9% (active)
Cc1nn(C)cc1C(=O)c1ccccc1	-3.44% (inactive)
CCCC1=Nc2cc(C(=O)NCc3ccco3)ccc2Sc2ccccc21	-2.78% (inactive)
CCOCC(=O)NCc1ccc2c(c1)cc(C)n2C	6.21% (inactive)
CCn1c(SCC(=O)Nc2sc(C)c(C)c2C#N)nnc1C1CC1	-2.74% (inactive)
O=C(N1CCOCC1)N(Cc1ccccc1)c1ccccn1	-6.6% (inactive)
O=C(NCCCN1CCN(c2ccc(F)cc2)CC1)Nc1ccc([N+](=O)[O-])cc1	-8.31% (inactive)
COC(=O)CCCC1=CC2=CC(=O)C(C)(OC(=O)c3cccs3)C(=O)C2=CN1CC(C)C (stereo not drawn)	-1.01% (inactive)
CC(=O)C(C)n1cnc2scc(-c3ccc(C)cc3)c2c1=O (stereo not drawn)	-5.08% (inactive)
Cc1ccc(-c2cc(C(=O)NCc3cn(C)nc3C)c3cc(Br)ccc3n2)cc1	2.48% (inactive)
CCOc1c(Br)cc(/C=C2\C(=O)N(CCC#N)N=C2C)cc1OC	57.8% (active)

SMILES	inhibition
C[C@H](CO)N1C[C@H](C)[C@@H](CN(C)Cc2ccc(-c3ccccc3)cc2)Oc2ccc(NC(=O)Cn3cnnn3)cc2C1=O	-5.03% (inactive)
COc1ccc(C(=O)NCc2ccccc2C)cc1S(=O)(=O)NC1CCCC1	1.48% (inactive)
Nc1ccc2nc3c(=O)[nH]c(=S)[nH]c3nc2c1	31.8% (active)
O=S(=O)(Nc1ccc(O)c2ccccc12)c1ccc(OC(F)(F)F)cc1	20.5% (active)
O=C(O)CC(SCC(=O)Nc1ccc(Br)cc1)C(=O)O (stereo not drawn)	1.63% (inactive)
Cc1ccc(-c2nn(-c3ccccc3)cc2/C=C2\SC(=S)N(CCCCCC(=O)O)C2=O)o1	-0.43% (inactive)
COc1cc(C(F)(F)F)nc2c(Br)c(C(C)(C)C)nn12	-1.55% (inactive)
COc1ccccc1C(=O)N/C(=C/c1ccc2c(c1)OCO2)C(=O)Nc1cccc(C(=O)O)c1	4.24% (inactive)
COc1ccc(-c2nc(CS(=O)CC(=O)NCc3ccccc3)c(C)o2)cc1OC (stereo not drawn)	6.4% (inactive)
C=CCOc1c(Br)cc(/C=N\n2nnnc2N)cc1OC	-3.76% (inactive)
C=CCN(C(=O)Nc1ccc2c(c1)nc(C)n2C)c1ccccc1	2.79% (inactive)
Nc1ccc(Nc2ccccc2)cc1	20.8% (active)
O=S(=O)(Cc1nnnn1-c1ccc(Br)cc1)c1ccc(F)cc1	-0.08% (inactive)
O=C(NCCCO)c1cc2c([nH]c3ccccc32)c(-c2ccc(F)cc2)n1	35.7% (active)
CCOC(=O)N1CCC(NC(=O)CCc2ccccc2)CC1	1.67% (inactive)
CCOc1ccc(C(c2c(C)[nH][nH]c2=O)c2c(C)[nH][nH]c2=O)cc1OCC	-2.1% (inactive)
O=C(CN1CCCCCC1)Nc1ccc(Br)cc1[N+](=O)[O-]	0.42% (inactive)
O=C(CSc1nc2ccccc2c(=O)n1Cc1ccc(F)cc1)NCC1CCCO1 (stereo not drawn)	-1.2% (inactive)
